Screening data (PubChem BioAssay)
Sampled rows, rich in hits. Any-hit rate of the full collection: about 14%.
Shiga toxin inh: A qHTS for Small Molecule Inhibitors of Shiga Toxin. Vero cells, Shiga toxin protein synthesis inhibition reporter. inhibition, % at 38.7 µM. actives 9.2% (n = 290,000); in the data active = inhibition mostly above about 28%, no sharp cut-off; inactive = mostly below about 43%; note: 0% is about no effect
FBPA Giardia inh: qHTS Assay for Inhibitors of Fructose-1,6-bisphosphate Aldolase from Giardia Lamblia; A8B2U2; purified Giardia FBPA; Potency, µM (doses to about 59.6 µM), for the others: at the top dose activity, negative = inhibition, most hits filed as inhibitors; actives 0.71% (n = 290,000); note: potency is the fitted concentration of half-maximal effect; % is set by controls: 0 for no effect and ±100 for the full control effect; nearly all actives have a fitted effect of over 55% in size
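Giardia FBPA (40 nM reagent) was preincubated 10 min at RT with compound (up to 57.5 uM final), then substrate plus GAPDH/TPI/NAD/arsenate coupling system with diaphorase/resazurin was added; resorufin fluorescence (525/598 nm) was read after 20 min.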
CHX counter: Cycloheximide Counterscreen for Small Molecule Inhibitors of Shiga Toxin; max response, %; AID 2314, 2010; actives 12% (n = 300,000); cell reporter, cycloheximide protein synthesis inhibition counterscreen; in the data active = max response mostly above about 13%, no sharp cut-off; inactive = mostly below about 14%; note: read at 38.3 µM for the half of the compounds with a filed dose; 0% is about no effect
NS1 inh: qHTS Assay for Inhibitors of Influenza NS1 Protein Function; Potency, µM (highest dose often 46.1 µM), without a hit: at the top dose activity, positive = more growth; actives 0.4% (n = 270,000); AID 2326, 2010; calls by dose curve; note: potency is the fitted concentration of half-maximal effect; actives are rising curves; nearly all actives have a fitted effect of over 50% in size
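Compounds were scored for reversing the slow growth caused by influenza A NS1 in S. cerevisiae, measured by optical density at 600 nm. Assay medium contained 2% galactose at pH 6.0; NS1-free yeast of the same strain were the positive control.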
LmPK inh: qHTS Assay for Inhibitors of Leishmania Mexicana Pyruvate Kinase (LmPK); Q27686; purified LmPK, Kinase-Glo ATP luminescence, 1 h; Potency, µM (top dose mostly 57.5 µM), without a hit: top-dose activity change, negative = inhibition, hits mostly inhibitors; AID 1721, 2009; actives 0.37% (n = 290,000); note: potency is the fitted concentration of half-maximal effect; % is set by controls: 0 for no effect and ±100 for the full control effect
Target sequence (Q27686 whole entry, looked up): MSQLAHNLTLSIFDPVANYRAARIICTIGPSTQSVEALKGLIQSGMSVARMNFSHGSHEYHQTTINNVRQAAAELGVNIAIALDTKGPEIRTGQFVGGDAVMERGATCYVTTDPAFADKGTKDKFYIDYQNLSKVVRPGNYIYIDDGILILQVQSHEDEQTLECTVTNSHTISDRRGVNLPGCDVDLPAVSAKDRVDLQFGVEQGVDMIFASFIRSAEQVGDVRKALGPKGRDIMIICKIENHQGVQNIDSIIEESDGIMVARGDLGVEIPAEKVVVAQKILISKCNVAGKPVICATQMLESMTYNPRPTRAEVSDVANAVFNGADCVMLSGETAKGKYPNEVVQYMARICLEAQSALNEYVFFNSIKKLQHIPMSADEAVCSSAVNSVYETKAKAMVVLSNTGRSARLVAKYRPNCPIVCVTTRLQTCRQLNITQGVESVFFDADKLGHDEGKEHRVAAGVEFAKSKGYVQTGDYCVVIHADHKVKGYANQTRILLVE
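In 50 mM imidazole pH 7.2 with 7 mM MgCl2, LmPK (0.1 nM) turned over PEP (0.5 mM) and ADP (0.1 mM) for 1 h at room temperature. Luciferase read-out of ATP.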
* hit, by the source's call; u = inconclusive; x = not tested or not shown; + = active, no number; [ ] = another dose, or the depositor's remark. Unless noted, calls come from the whole dose curve; as a rule, active = well fitted curve in the direction sought with a large enough effect; inconclusive = small, poorly fitted or top-dose-only effect, or another doubt; inactive = no such curve, though single readings can be large; an effect the other way counts as inactive or inconclusive.

SMILES	Shiga toxin inh	FBPA Giardia inh	CHX counter	NS1 inh	LmPK inh
Cc1noc(C)c1-c1nnc(-c2ccc(C(F)(F)F)cc2)o1	4	2%	5	3%	-3%
COc1ccc(S(=O)(=O)Cc2ccc(C(=O)NCCCN3CCc4ccccc4C3)o2)cc1	19	u	-4	2%	-5%
CCC(=O)c1ccc(OCC(=O)OCC(=O)NC2CCCCCCC2)cc1	-12	x	-1	-19%	1%
COc1ccc(CC(C)N2CCN(Cc3ccccc3)CC2)cc1OC (stereo not drawn)	-9	-10%	-1	-3%	-4%
CCCCOCCCNC(=O)c1cccs1	-6	1%	1	-6%	0%
O=[N+]([O-])c1ccccc1S(=O)(=O)NCC1CCC(CNCC2CCc3ccccc3C2)CC1 (stereo not drawn)	x	3%	x	x	x
C(=N/Nc1ccccn1)/c1cccnc1	x	x	x	-9%	x
CN(C)CCN(C(=O)c1ccc(Br)s1)c1nc2cc3c(cc2s1)OCCO3	68*	-15%	44*	x	5%[11.5 µM]
O=C(CCn1c(=O)c2cccn2c2cccnc21)N1CCN(c2cccc(Cl)c2)CC1	-2	x	-4	-4%	-2%
CC(C)(C)NC(=O)COc1ccc(-c2ccccc2)cc1	86*	3%	30*	-91%	0%
Cc1cc(C)nc(Nc2ccc(F)cc2)n1	64	1%	10	-27%	-3%
COC(=O)c1ccc(/C=C/c2nc3ccccc3c(=O)[nH]2)cc1	51*	-3%	13	2%	1%
COc1ccc(/C=C/c2noc(-c3ccccc3O)n2)cc1	83*	-1%	56*	15%	-5%
CN(C)CCNc1ccccn1	x	x	x	-3%	x
CCC(=O)c1ccc(OCC(=O)O)cc1	35	u	-3	4%	0%
COc1ccc(C(=O)NCCn2cc(SCC(=O)Nc3cc(C)on3)c3ccccc32)cc1OC	-23	-1%	-3	2%	0%
COc1ccccc1C(=O)OCC(=O)Nc1ccc(OC(F)F)cc1	93*	-1%	21*	-52%	3%
Cc1ccc(C(=O)C=CNNC(=O)c2ccccc2)cc1	44*	-21%	33*	-5%	-5%
O=C(NCc1ccccn1)Nc1ccccc1	82*	0%	43*	0%	u
CN(C)/C=C1/Sc2ccccc2C1=O	34	-3%	32*	-153%	-4%
CCn1cc(CNC(=O)NC2CCCCC2)c(C)n1	65*	3%	19*	3%	1%
Cc1cc(NC(=O)c2ccco2)ncc1NC(=O)CCc1ccccc1	33	-17%	28*	0%	-2%
O=[N+]([O-])c1cccc(-c2ccc(/C=N/NC(=S)Nc3ccccc3)o2)c1	16	9%	14*	16%	0%
C[C@@H](C(=O)Nc1ccc2c(c1)OCCO2)n1c(=O)[nH]c2ccccc2c1=O	147*	-9%	49*	0%	-1%
COc1cc(/C=C/C(=O)CC(=O)/C=C/c2ccc(O)c(OC)c2)ccc1O	56	u	50	3%	2%
SMILES	Shiga toxin inh	FBPA Giardia inh	CHX counter	NS1 inh	LmPK inh
Cc1[nH]nc(NNC(=O)c2ccccc2)c1[N+](=O)[O-]	22	-6%	-1	2%	-1%
CC(C)(C)c1ccc(S(=O)(=O)NCc2ccccn2)cc1	48	9%	18*	-12%	-2%
CC/C=C\C/C=C\C/C=C\C/C=C\C/C=C\C/C=C\CCC(=O)NCCO	x	-4%	x	x	x
Cc1nnc2c(N(C)S(=O)(=O)c3ccccc3)nc3ccccc3n12	1	x	-7	-7%	-6%
O=C(O)c1cccc(C(=O)O)n1	-17	28µM*	-2	1%	1%
O=C(c1cccs1)N1CCCC(c2nc3c(nnn3Cc3ccccc3Cl)c(=O)[nH]2)C1 (stereo not drawn)	-14	0%	-7	1%	1%
O=C1CCCc2nc3c(cc21)C(O)Oc1c-3ccc2ccccc12 (stereo not drawn)	65*	3%	49*	x	-10%
CCCn1c(SCC(=O)c2cc(C)n(-c3ccc4c(c3)OCO4)c2C)n[nH]c1=O	-5	-22%	-2	8%	-1%
Fc1ccc(/C=N/Nc2nnnn2-c2ccccc2)cc1	-6	1%	-2	-6%	3%
COc1ccc(CCN2CC(C(=O)NCCc3ccccc3C(F)(F)F)CCC2=O)cc1 (stereo not drawn)	70*	x	66*	-9%	-9%
COc1cccc([C@@H]2Oc3ccc(OC)cc3C(=O)[C@H]2OC(=O)Nc2cc(OC)c(OC)c(OC)c2)c1	45*	-8%	11*	6%	1%
O=C(Nc1ccc(NC(=O)c2ccco2)nc1)c1cccnc1	54*	5%	21	8%	-4%
COc1ccc2cc3cc(C(=O)N4CCCC(C)C4)oc3nc2c1 (stereo not drawn)	82*	0%	38*	-1%	-1%
COc1ccc(CCNC(=O)Cc2ccc(NC3=NC4CS(=O)(=O)CC4S3)cc2)c(OC)c1 (stereo not drawn)	-6	-29%	1	-8%	-4%
CC1CCC(O)C/C1=C\C=C1/CCCC2(C)C1CCC2C(C)/C=C/C(C)C(C)C (stereo not drawn)	4	3%	13	x	x
Cc1ccc(-c2cc[n+](Cc3ccccc3)cc2)cc1	-8	0%	9	-1%	-11%
COc1cc(NC(=O)Cc2ccccc2)nc(OC)n1	31	3%	-1	1%	0%
CCOC(=O)NC(C(Cl)(Cl)Cl)S(=O)(=O)c1ccccc1 (stereo not drawn)	50*	-7%	18*	1%	-4%
COc1ccc(CCNC(=O)C(=O)NCC2OCCN2S(=O)(=O)c2ccc3c(c2)OCCO3)cc1 (stereo not drawn)	11	x	34*	9%	-11%
O=C(NNC(=S)Nc1ccc(Br)cc1)c1ccccc1	34	8%	23*	-14%	2%
CCOc1ccc(C(=O)NCCc2ccccc2)cc1	32	-3%	24*	-91%	u
N#Cc1ccc(C(=O)NCC2CCCCC2)cc1	51*	-1%	11*	-7%	3%
C=C(C)COc1ccc(-c2[nH]ncc2Oc2ccc(OC)cc2)c(O)c1	30	-8%	22*	-65%	3%
COc1ccccc1CCC(=O)Nc1ccc(C)cc1Cl	90*	-6%	55*	x	1%
CC(C)C(CCNC(=O)CC(Cc1ccccc1)c1ccco1)c1ccco1 (stereo not drawn)	-10	0%	22*	-4%	0%
SMILES	Shiga toxin inh	FBPA Giardia inh	CHX counter	NS1 inh	LmPK inh
O=C(NCc1ccccc1)c1cc(-c2ccco2)on1	65*	-1%	34*	-5%	-1%
C1=C(c2ccc(-c3ccccc3)cc2)Nc2ncnn2C1c1ccco1 (stereo not drawn)	92*	1%	31*	-78%	-6%
Nc1ccc(C(=O)Oc2ccc([N+](=O)[O-])cc2)cc1	105*	6%	51*	4%	4%
CC(C)c1ccc(N=Cc2c(O)c3ccccc3oc2=O)cc1	64*	-6%	60*	8%	-9%
COc1cccc([C@@H]2Oc3ccc(OC)cc3C[C@H]2OC(=O)N[C@H]2CCCc3ccccc32)c1	x	-1%	x	x	x
CCN(Cc1ccccc1)c1ccc(/C=N/NC(=O)c2cccc(S(=O)(=O)N3CCOCC3)c2)cc1	-9	1%	-3	29%	-2%
O=C(CCc1nnc(-c2ccccc2)o1)NCc1c(F)cccc1F	10	3%	13	-3%	9%
COc1cccc(-c2nnc3sc(-c4ccco4)nn23)c1	45	3%	39*	u	0%
O=C(Nc1nc2cc3c(cc2s1)OCCO3)c1ccc([N+](=O)[O-])o1	45*	x	48*	-3%	-2%
